{"source": "PubChem BioAssay (EPA / NIEHS)", "note": "Activity calls are given as the source filed them. How the source made its calls: active means hit-call score of the fitted dose curve at least 0.9, where 1 is the maximum; inactive means score below 0.9.", "data": [{"biological_target": "PGR (gene 5241) (UniProt P06401)", "sequence (P06401 whole entry, looked up)": "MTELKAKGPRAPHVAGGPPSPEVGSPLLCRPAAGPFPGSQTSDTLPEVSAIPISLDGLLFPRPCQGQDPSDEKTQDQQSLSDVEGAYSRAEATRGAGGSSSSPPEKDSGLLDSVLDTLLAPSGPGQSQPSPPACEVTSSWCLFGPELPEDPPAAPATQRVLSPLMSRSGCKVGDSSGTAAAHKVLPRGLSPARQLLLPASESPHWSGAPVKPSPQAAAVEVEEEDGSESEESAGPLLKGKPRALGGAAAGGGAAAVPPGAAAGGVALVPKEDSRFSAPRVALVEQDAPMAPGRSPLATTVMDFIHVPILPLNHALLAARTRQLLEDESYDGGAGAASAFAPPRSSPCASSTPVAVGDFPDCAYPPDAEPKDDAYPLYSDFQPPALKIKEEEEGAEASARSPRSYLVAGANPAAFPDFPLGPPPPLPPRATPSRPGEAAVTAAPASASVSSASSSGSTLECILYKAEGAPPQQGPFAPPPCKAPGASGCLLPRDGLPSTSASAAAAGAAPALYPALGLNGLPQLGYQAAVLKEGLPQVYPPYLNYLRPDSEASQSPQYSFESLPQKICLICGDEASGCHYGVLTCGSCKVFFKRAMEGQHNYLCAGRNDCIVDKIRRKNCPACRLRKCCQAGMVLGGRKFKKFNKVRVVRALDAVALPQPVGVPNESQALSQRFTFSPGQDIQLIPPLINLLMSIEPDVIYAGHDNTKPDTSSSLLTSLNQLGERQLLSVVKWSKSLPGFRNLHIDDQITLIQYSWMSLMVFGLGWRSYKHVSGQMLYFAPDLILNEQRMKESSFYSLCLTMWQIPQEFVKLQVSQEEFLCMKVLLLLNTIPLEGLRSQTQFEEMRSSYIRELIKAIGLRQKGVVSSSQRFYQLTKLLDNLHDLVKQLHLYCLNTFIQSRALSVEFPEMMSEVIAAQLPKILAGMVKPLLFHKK", "test": "TOX21_PR_LUC_Followup_Agonist: Tox21 HEK293 Progesterone Receptor (PR) Agonism Luciferase Follow-Up Assay (AID 2283937)", "method_in_brief": "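Agonism scored as luciferase induction over DMSO, read by ONE-Glo after 30 min at RT. Compounds were incubated 16 h at 37C on HEK293-PR-A-luc cells (3,000/well, pre-plated 5 h) previously grown 5 days in charcoal-stripped serum.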", "values": [{"smiles": "CC(=O)O[C@@H]1CC2C3CCc4cc(OC(=O)c5ccccc5)ccc4C3CCC2(C)[C@H]1OC(C)=O", "note": "(stereo partly specified)", "AC50": "20.1 µM (active)"}, {"smiles": "CC(=O)OCC(=O)[C@@]1(O)CC[C@H]2[C@@H]3CCC4=CC(=O)CC[C@]4(C)[C@H]3C(=O)C[C@@]21C", "outcome": "inactive"}, {"smiles": "CC(=O)OCC(=O)[C@H]1CC[C@H]2[C@@H]3CCC4=CC(=O)CC[C@]4(C)[C@H]3CC[C@]12C", "AC50": "0.0297 µM (active)"}, {"smiles": "C[C@@H]1CC(=O)NN=C1c1ccc(NN=C(C#N)C#N)cc1", "outcome": "inactive"}, {"smiles": "CCC(=O)Oc1ccc2c(c1)CC[C@@H]1[C@@H]2CC[C@@]2(C)[C@H]1C[C@@H](OC(=O)CC)[C@@H]2OC(=O)CC", "AC50": "16.8 µM (active)"}, {"smiles": "COC(=O)C1=C(C)NC(C)=C(C(=O)OC(C)C)C1c1cccc2nonc12", "note": "(stereo unspecified)", "outcome": "inactive"}, {"smiles": "CC1(C)OC(=O)Nc2ccc(Br)cc21", "outcome": "inactive"}, {"smiles": "CCCC(=O)OCOC(=O)C1=C(C)NC(C)=C(C(=O)OC)C1c1cccc(Cl)c1Cl", "note": "(stereo unspecified)", "outcome": "inactive"}, {"smiles": "C[C@@H]1C[C@H]2[C@@H]3CCC4=CC(=O)C=C[C@]4(C)[C@@]3(F)[C@@H](O)C[C@]2(C)[C@@]1(O)C(=O)COC(=O)c1ccncc1", "AC50": "0.51 µM (active)"}, {"smiles": "CC(=O)O[C@H]1CC[C@@]2(C)C(=CC[C@@H]3[C@@H]2CC[C@]2(C)C(C(C)=O)=CC[C@@H]32)C1", "outcome": "inactive"}, {"smiles": "CCC(=O)O[C@]1(C(=O)COC)[C@@H](C)C[C@H]2[C@@H]3CCC4=CC(=O)C=C[C@]4(C)C3(F)[C@@H](O)C[C@@]21C", "note": "(stereo partly specified)", "AC50": "0.0067 µM (active)"}, {"smiles": "CC(C)(C)C(O)/C=C/c1ccc2c(c1)OCO2", "note": "(stereo unspecified)", "outcome": "inactive"}, {"smiles": "CCN(CC)CC(=O)OCC(=O)[C@@]1(O)CC[C@H]2[C@@H]3CCC4=CC(=O)CC[C@]4(C)[C@H]3[C@@H](O)C[C@@]21C", "AC50": "1.47 µM (active)"}, {"smiles": "COC(=O)[C@@H]1CC2=CC(=O)CC[C@]2(C)[C@@]23O[C@@H]2C[C@@]2(C)[C@@H](CC[C@@]24CCC(=O)O4)[C@H]13", "outcome": "inactive"}, {"smiles": "C[C@]12CCC(=O)C=C1CC[C@@H]1[C@@H]2[C@@H](O)C[C@@]2(C)[C@H]1CC[C@]2(O)C(=O)CO", "AC50": "1.3 µM (active)"}, {"smiles": "C/C=C(/C(=C/C)c1ccc(OC(C)=O)cc1)c1ccc(OC(C)=O)cc1", "outcome": "inactive"}]}]}
